These results are taken from PubChem BioAssay (NCATS).

Assay [1] in a line: Quantitative High-Throughput drug screen in 47 multiple myeloma cell lines against the NCATS MIPE library collection: H1112_PLB cell viability assay (AID 1918967; note: nearly all actives have a fitted effect of over 30% in size; note: potency is the fitted concentration of half-maximal effect). The procedure, abridged: (§1)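 Viability readout: CellTiter-Glo luminescence following 5 min room-temperature incubation with reagent. Prior exposure: 48 h, 37C, humidified 5% CO2, 500 cells per well.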
Assay [2] is described as follows: Quantitative High-Throughput drug screen in 47 multiple myeloma cell lines against the NCATS MIPE library collection: Karpas25_ECACC cell viability assay (AID 1918968; note: nearly all actives have a fitted effect of over 35% in size; note: potency is the fitted concentration of half-maximal effect). In a few lines: as §1
Assay [3] in a line: Quantitative High-Throughput drug screen in 47 multiple myeloma cell lines against the NCATS MIPE library collection: KMS12BM_JCRB cell viability assay (AID 1918971). Note: nearly all actives have a fitted effect of over 35% in size. Note: potency is the fitted concentration of half-maximal effect. In a few lines: (§2)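 Approved and investigational drugs from MIPE 4.0 were added by pin tool to 500 cells per well. After 48 hours at 37C, ATP-based CellTiter-Glo luminescence indicated remaining viability.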
Assay [4] in a line: Quantitative High-Throughput drug screen in 47 multiple myeloma cell lines against the NCATS MIPE library collection: KMS20_JCRB cell viability assay (AID 1918973). Note: nearly all actives have a fitted effect of over 45% in size. Note: potency is the fitted concentration of half-maximal effect. The procedure, abridged: as §1
Assay [5] can be described thus: Quantitative High-Throughput drug screen in 47 multiple myeloma cell lines against the NCATS MIPE library collection: NCIH929_DSMZ cell viability assay (AID 1918978). Note: nearly all actives have a fitted effect of over 35% in size. Note: potency is the fitted concentration of half-maximal effect. In a few lines:
(§3)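 500 cells/well; MIPE 4.0 drugs pin-transferred; 48 h, 37C, 5% CO2. CellTiter-Glo, 5 min RT, luminescence. Controls: DMSO 100%, media 0%.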

Assay [6] is described as follows: Quantitative High-Throughput drug screen in 47 multiple myeloma cell lines against the NCATS MIPE library collection: MM1R_ATCC cell viability assay (AID 1918981). Note: nearly all actives have a fitted effect of over 35% in size. Note: potency is the fitted concentration of half-maximal effect. The procedure, abridged:
as §3

A short description of assay [7]: Quantitative High-Throughput drug screen in 47 multiple myeloma cell lines against the NCATS MIPE library collection: LP1_DSMZ cell viability assay (AID 1918982). Note: nearly all actives have a fitted effect of over 35% in size. Note: potency is the fitted concentration of half-maximal effect. In a few lines: as §3
Assay [8] is described as follows: Quantitative High-Throughput drug screen in 47 multiple myeloma cell lines against the NCATS MIPE library collection: KMS28PE_JCRB cell viability assay (AID 1918983). Note: nearly all actives have a fitted effect of over 35% in size. Note: potency is the fitted concentration of half-maximal effect. In a few lines:
as §3

A short description of assay [9]: Quantitative High-Throughput drug screen in 47 multiple myeloma cell lines against the NCATS MIPE library collection: L363_DSMZ cell viability assay (AID 1918984). Note: nearly all actives have a fitted effect of over 40% in size. Note: potency is the fitted concentration of half-maximal effect. In a few lines:
as §3

Assay [10] in a line: Quantitative High-Throughput drug screen in 47 multiple myeloma cell lines against the NCATS MIPE library collection: KMS34_JCRB cell viability assay (AID 1918985). Note: nearly all actives have a fitted effect of over 40% in size. Note: potency is the fitted concentration of half-maximal effect. In a few lines:
as §3

Assay [11] can be described thus: Quantitative High-Throughput drug screen in 47 multiple myeloma cell lines against the NCATS MIPE library collection: KMS27_JCRB cell viability assay (AID 1918970). Note: nearly all actives have a fitted effect of over 30% in size. Note: potency is the fitted concentration of half-maximal effect. In a few lines:
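Viability inhibition screen, 48 h compound exposure, luminescent ATP read-out.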

Assay [12] is described as follows: Quantitative High-Throughput drug screen in 47 multiple myeloma cell lines against the NCATS MIPE library collection: KMS12PE_JCRB cell viability assay (AID 1918972). For viability: series mostly up to about 46 µM. Note: nearly all actives have a fitted effect of over 30% in size. Note: potency is the fitted concentration of half-maximal effect. The procedure, abridged:
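CellTiter-Glo luminescence (ATP) after 48 h compound exposure, 37C/5% CO2; 500 cells/well; MIPE 4.0 approved/investigational drugs pinned in; DMSO = 100%, media only = 0% viability.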

Assay [13] in a line: Quantitative High-Throughput drug screen in 47 multiple myeloma cell lines against the NCATS MIPE library collection: KMS26_JCRB cell viability assay (AID 1918975). Note: nearly all actives have a fitted effect of over 45% in size. Note: potency is the fitted concentration of half-maximal effect. In a few lines: as §2
Assay [14] in a line: Quantitative High-Throughput drug screen in 47 multiple myeloma cell lines against the NCATS MIPE library collection: MMM1_PLB cell viability assay (AID 1918976). In a few lines:
as §3

The nature of assay [15]: Quantitative High-Throughput drug screen in 47 multiple myeloma cell lines against the NCATS MIPE library collection: MOLP8_DSMZ cell viability assay (AID 1918977). Note: nearly all actives have a fitted effect of over 45% in size. Note: potency is the fitted concentration of half-maximal effect. In a few lines: as §3
Assay [16] is described as follows: Quantitative High-Throughput drug screen in 47 multiple myeloma cell lines against the NCATS MIPE library collection: OCIMY7_PLB cell viability assay (AID 1918987). Note: nearly all actives have a fitted effect of over 65% in size. Note: potency is the fitted concentration of half-maximal effect. In a few lines:
as §3

A short description of assay [17]: Quantitative High-Throughput drug screen in 47 multiple myeloma cell lines against the NCATS MIPE library collection: MM1S_ATCC cell viability assay (AID 1918980). Note: nearly all actives have a fitted effect of over 45% in size. Note: potency is the fitted concentration of half-maximal effect. The procedure, abridged:
as §3

Assay [18] in a line: Quantitative High-Throughput drug screen in 47 multiple myeloma cell lines against the NCATS MIPE library collection: OCIMY1_PLB cell viability assay (AID 1918979). In a few lines:
as §3

Results filed as inconclusive are left out. Activity calls are given as the source filed them. Calls come from the whole dose curve; as a rule, active = well fitted curve in the direction sought with a large enough effect; inconclusive = small, poorly fitted or top-dose-only effect, or another doubt; inactive = no such curve, though single readings can be large; an effect the other way counts as inactive or inconclusive.

With `CC(C)N(CCNC(=O)CN1CCCC1=O)C(C)C`, the Potency result in assay [1], in assay [2], in assay [4], in assay [5], in [6] and in assay [7] was “inactive” each time. Besides, the Potency result in assay [8], in assay [9] and in assay [10] was “inactive” each time. In addition, the Potency in [3] was 11.8 µM (active).
Turning to `C[C@]12CCC(=O)C(O)=C1CC[C@@H]1[C@H]3CCC(=O)[C@@]3(C)CC[C@@H]12`, the Potency result in [1], in assay [11], in [12], in assay [13], in assay [5] and in [7] was “inactive” in each case. The Potency entry in [10] was “inactive”. Moreover, the Potency in assay [3] is 20.9 µM (active).
Regarding `CCCCCC[C@H]1C(=O)O[C@H](C)[C@H](NC(=O)c2cccc(NC=O)c2O)C(=O)O[C@@H](C)[C@@H]1OC(=O)CC(C)C`, the Potency in assay [1] is 0.132 µM (active); in assay [2] it was 0.166 µM (active); in assay [11], 0.235 µM (active); in assay [3] it was 6.62 µM (active); in [13], 0.132 µM (active); in [14], 0.148 µM (active). In addition, the Potency in assay [15] was 0.235 µM (active); in [5] it was 0.332 µM (active); in assay [7] it was 0.059 µM (active); in assay [8], 0.372 µM (active); in assay [16], 0.187 µM (active).
Consider `CCN1C[C@]2(OC(=O)c3ccccc3NC(C)=O)CC[C@H](OC)[C@@]34[C@H]5CC6[C@@H](OC)C[C@](O)(C(C[C@@H]23)[C@@H]14)[C@@]5(O)[C@@H]6OC`, for which the Potency result in assay [1], in assay [2], in [12], in assay [13], in assay [5] and in [6] was “inactive” throughout. In addition, the Potency result in assay [7], in [8], in assay [9] and in assay [16] was “inactive” in each case.
Take `C#CC1(O)CCC2C3CCC4=CC(=O)CCC4(C)C3CCC21C` (stereo unspecified): the Potency result in assay [1], in [2], in assay [11], in assay [4], in assay [5] and in assay [17] was “inactive” in each case. The Potency result in assay [7] and in assay [10] was “inactive” each time. The Potency in assay [3] was 4.18 µM (active); in assay [14], 9.35 µM (active); in assay [8], 20.9 µM (active).
Turning to `CO[C@H]1CCC(O[C@H]2C[C@H]([C@]3(C)CC[C@]4(C[C@H](O)[C@@H](C)[C@@H]([C@@H](C)C=C(C)C(=O)[C@H](C)C[C@H](C)C(=O)O)O4)O3)O[C@]3(O[C@@H]([C@H]4O[C@@](O)(CO)[C@H](C)C[C@H]4C)C[C@H]3C)[C@H]2C)O[C@H]1C` (stereo partly specified), the Potency in assay [1] was 0.662 µM (active); in assay [2], 1.48 µM (active); in assay [3], 0.0833 µM (active); in [4], 0.235 µM (active); in [13], 0.372 µM (active); in assay [5], 0.833 µM (active). Also, the Potency in assay [6] is 1.05 µM (active); in assay [7] it was 0.833 µM (active); in [8] it was 3.72 µM (active); in assay [9], 0.148 µM (active); in [10] it was 1.18 µM (active); in assay [16], 0.935 µM (active).
In the case of `CCc1c(C(=O)C(N)=O)c2c(OCC(=O)O)cccc2n1Cc1ccccc1`, the Potency result in assay [1], in assay [2], in assay [11], in assay [3], in assay [4] and in [13] was “inactive” in each case. The Potency result in assay [5], in assay [17], in assay [7], in assay [10] and in assay [16] was “inactive” each time. Moreover, in [8], the Potency was 7.43 µM (active).
As for `C#C[C@]1(O)C=C[C@@H]2[C@@H]3CCC4=CC(=O)CC[C@@H]4[C@H]3CC[C@@]21CC`, the Potency result in assay [1], in assay [2], in assay [4], in [13], in [15] and in assay [5] was “inactive” each time. For the same compound, the Potency result in assay [18], in assay [17], in assay [7], in assay [8] and in assay [10] was “inactive” each time.
On to `CC(C)(C)[C@]1(O)C[C@@H]2OC(=O)C[C@@]23C(=O)O[C@@H]2OC(=O)[C@H](O)C213` (stereo partly specified), for which the Potency result in assay [1], in [2], in assay [11], in assay [3], in assay [15] and in assay [5] was “inactive” in each case. Also, the Potency entry in [17], in assay [7], in assay [8] and in [10] was “inactive” in each case.
Take `CCOC(=O)c1cncn1[C@H](C)c1ccccc1`: the Potency result in [1], in [2], in assay [11], in assay [13], in assay [5] and in assay [7] was “inactive” throughout. Also, in assay [16], the Potency entry was “inactive”. In addition, the Potency in assay [3] was 5.26 µM (active).
As to `O=C(Oc1ccc([N+](=O)[O-])cc1)N1CCC(C(O)(c2ccc3c(c2)OCO3)c2ccc3c(c2)OCO3)CC1`, the Potency in assay [1] was 10.5 µM (active). The Potency result in assay [11], in assay [3], in [13], in assay [15], in assay [7] and in assay [8] was “inactive” in each case. For the same compound, in [10], the Potency entry was “inactive”.
For `c1cc2c(cc1[C@H]1OC[C@H]3[C@H]1CO[C@H]3c1ccc3c(c1)OCO3)OCO2`, the Potency result in assay [11], in assay [4], in [15], in [5] and in assay [8] was “inactive” in each case.
With `C=C[C@@H]1CN2CCC1C[C@H]2[C@H](O)c1ccnc2ccccc12` (stereo partly specified), the Potency is 13.2 µM (active) in assay [1]; 23.5 µM (active) in [3]; 6.62 µM (active) in [12]; 7.43 µM (active) in assay [14]; 14.8 µM (active) in assay [5]; 18.7 µM (active) in [17]. Moreover, the figures for the Potency in assay [6], in [7] and in [8] were 26.4 µM (active), 10.5 µM (active) and 14.8 µM (active), respectively. Moreover, the Potency entry in [13] is “inactive”.
In the case of `Cc1nc(-c2ccc(-c3ccc(C(=O)N4CCc5cc6c(cc54)C4(CCN(C)CC4)CO6)cc3)c(C)c2)no1`, the Potency entry in assay [1], in [11], in assay [3], in assay [4], in assay [5] and in assay [17] was “inactive” in each case. For the same compound, the Potency entry in assay [6] and in assay [7] was “inactive” each time.
Turning to `CC1(N2CCC(n3c([C@@H]4CCCNC4)nc4ccccc43)CC2)CCCCCCC1`, the Potency in assay [2] was 18.7 µM (active); in assay [11] it was 14.8 µM (active); in assay [3], 20.9 µM (active); in assay [5], 11.8 µM (active); in [7] it was 23.5 µM (active); in assay [9] it was 6.62 µM (active). The Potency result in [8] was “inactive”.
